Screens deposited in PubChem by National Center for Advancing Translational Sciences (NCATS).
Compounds with a hit are over-represented: about 2.1% of the library has one in this group of screens.
FUS yeast rescue: suppressors of FUS proteinopathy in yeast; S. cerevisiae FUS-expressing, growth rescue, OD600, 24 h; Potency, µM (titrated, usually from 76.6 µM), most hits filed as activators; hit rate 0.24% among 390,000;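 also: plate controls were DMSO vehicle for no effect and reference control for full effect; nearly all actives have a fitted effect of over 55% in size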
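Yeast FUS proteinopathy model; galactose-induced FUS (2%), starting OD 0.005. Cpds in dilution series, 24hr, 30C, 99% humidity. Abs 600 nm growth. Pos ctrl CP55940 (top 92uM final); neg ctrl DMSO.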
TDP-43 yeast inh: TDP-43 toxicity inhibition in yeast; Potency, µM (highest dose often 46.1 µM), for inactives: at the top dose growth rescue (activation), actives largely listed as activators; AID 652104; TDP-43 expressing yeast growth rescue, BacTiter-Glo, 24 h; hit rate 1.8% among 410,000; also: % of control where 0% means no effect; nearly all actives have a fitted effect of over 50% in size
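Yeast expressing TDP-43 (pregrown in raffinose, seeded at OD600=0.02 in galactose medium) exposed to compounds 24 hr at 30 deg C. Growth read by BacTiter-Glo luminescence; rescue of toxicity appears as increased signal.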
Abeta yeast res: A-beta toxicity reversal in yeast; yeast expressing A-beta42, growth rescue, OD600, 48 h; response scale: 0% DMSO, 100% iron-clioquinol control; Potency, µM (series often up to 46.1 µM), usual class: activators; hit rate 0.063% among 410,000; AID 1347071; also: nearly all actives have a fitted effect of over 55% in size
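Growth rescue measured by 600 nm absorbance after 48 h yeast culture at 30 C with compound. Values normalized between DMSO and an equimolar ferric chloride plus clioquinol control.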
aSyn yeast inh: rescues yeast growth from alpha-synuclein toxicity. hit rate 0.14% among 370,000. Potency, µM (titrated, usually from 46.1 µM), inactives show at the highest dose growth rescue (activation), most hits filed as activators. Yeast expressing alpha-synuclein, growth rescue, BacTiter-Glo, 24 h; also: % of control where 0% means no effect; nearly all actives have a fitted effect of over 65% in size
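Galactose-induced alpha-syn yeast (OD600=0.02, raffinose-pregrown) + pinned cpd, 24 hr, 30 deg C; growth by BacTiter-Glo luminescence. Growth restoration scores as activation.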
* marks the source's active call; other numbers are inactive results; i = inactive; u = inconclusive; x = not tested or not shown; ! = a repeat was not active. Calls follow the shape of the dose curve; as a rule, active = well fitted curve in the direction sought with a large enough effect; inconclusive = small, poorly fitted or top-dose-only effect, or another doubt; inactive = no such curve, though single readings can be large; an effect the other way counts as inactive or inconclusive. Potency is read from the fitted curve at half-maximal effect.

SMILES | FUS yeast rescue | TDP-43 yeast inh | Abeta yeast res | aSyn yeast inh
Cc1cccc2sc(NC(=O)CN(C)S(=O)(=O)c3ccc(Br)s3)nc12 | i | u | i | 5.1%
CC(C)N(Cc1ccccc1)C(=O)c1cc2ccc3cccnc3c2[nH]1 | i | 22.4µM* | i | x
Fc1ccc(N2CCN(c3ncnc4c3nc3n4CCCC3)CC2)cc1 | i | -2.5% | i | x
CC(C)CNc1ncnc2onc(-c3ccc(Cl)cc3)c12 | i | 11.2µM* | i | x
Cc1ccc(N(CC(=O)N2CCN(c3ccc(F)cc3)CC2)S(=O)(=O)c2c(C)noc2C)cc1 | i | 15.8µM*! | u | 1.0%
CCCNC(=O)OCc1cccnc1Sc1ccc(C)cc1 | i | 20µM* | i | 7.7%
COc1cccc(NC(=O)N2CCN(c3cccc(C)c3C)CC2)c1 | i | 12.6µM* | i | -0.2%
COc1ccc(OC(C)C(=O)Nc2cccc([N+](=O)[O-])c2)cc1 (stereo unspecified) | x | 10µM* | i | -7.6%
O=C(Cc1ccc(F)cc1)Nc1nccs1 | i | 9.0% | i | -10.1%
CCN(CC)C(=O)Cn1nc(Cc2ccncc2)c2ccccc2c1=O | i | x | x | x
Nc1cc(C(=O)O)c(N)c2c1C(=O)c1ccccc1C2=O | i | -34.2% | i | -29.5%
COc1ccc2c(c1)OC[C@H]1[C@H]2N2C(=O)c3cc(Cl)ccc3NC(=O)[C@@]2(C)[C@H]1c1ccccc1 | i | 4.47µM* | i | 23.0%
CCCC[C@H]1C2CC(OC(=O)Nc3ccc4c(c3)OCO4)C(C2)[C@H]2CCCCN21 (stereo partly specified) | i | x | x | x
CCOc1ccc(NS(=O)(=O)c2ccc(NS(=O)(=O)c3ccc(SC)cc3)cc2)cc1 | 28.2µM* | -4.2% | i | 0.2%
c1ccc(Cc2ccc(OCCn3cncn3)cc2)cc1 | i | u | i | 3.3%
CCc1nnc(NC(=S)Nc2ccccc2)s1 | i | 12.6µM* | u | -8.6%
O=C(Cc1c(F)cccc1Cl)c1ccc(O)cc1O | i | 15.8µM* | i | -2.4%
COc1ccc(S(=O)(=O)N2CCN(Cc3nc4ccc(C)cc4o3)CC2)cc1 | i | 17.8µM* | i | x
Cc1cccc(NC(=O)COc2ccc(-c3nn(C)c(=O)c4ccccc34)cc2)c1 | u | 35.5µM* | i | 4.5%
Cc1c(C(=O)NCCSCc2ccc(F)cc2)cnn1-c1ccc(Cl)cc1 | i | 12.6µM* | i | 11.2%
Oc1oc(-c2ccco2)nc1C=Nc1cccc(Cl)c1 | i | 28.4% | i | -12.4%
Cc1noc(/C=C/c2ccccc2F)c1S(=O)(=O)N1CCC(C(=O)N(C)Cc2ccco2)CC1 | i | 26.3% | i | x
COCCCNC(=O)C[C@@H]1C(=O)N2CCCC3=C2[C@@]1(C(=O)OC)CCCC3 | i | x | x | x
O=S(=O)(c1ccc2ncccc2c1)N1CCN(c2nc(-c3cccs3)nc3ccccc23)CC1 | x | x | x | -2.3%
CCC(C)NC(=O)Cn1c(=O)ccc2cc(S(=O)(=O)N3CCCC3)ccc21 (stereo unspecified) | i | 13.7% | i | 14.6%
SMILES | FUS yeast rescue | TDP-43 yeast inh | Abeta yeast res | aSyn yeast inh
COc1ccc2c(C)cc(=O)oc2c1C | i | 10.0% | i | 1.7%
O=C(Cc1c(F)cccc1Cl)OCC(=O)N1CCc2ccccc21 | i | 11.2µM* | i | 6.8%
O=C(CSc1c2c(nc3ccc(Cl)cc13)CCCC2)N1CCCCC1 | i | 15.8µM* | i | x
O=C(CCC(=O)OCc1ccc(C(=O)Oc2ccc(Cl)cc2)cc1)Nc1ccccc1 | i | -3.0% | i | -4.1%
COc1ccc(NC(=O)c2ccco2)cc1NC(=O)COc1cc(C)ccc1C(C)C | i | 3.6% | i | x
CC(C)[C@H](N)C(=O)N1CCC[C@@H]1C(=O)N1CCC2CCN(S(=O)(=O)c3ccccc3)CC21 (stereo partly specified) | i | x | x | x
O=C(COC(=O)/C=C/c1ccc(C(F)(F)F)cc1)NCc1ccco1 | i | 17.8µM* | i | -5.0%
COCCCN1C(=O)[C@H](CC(=O)N2CCCC2)[C@]2(C(=O)OC)CCCCC=C12 | i | x | x | x
Cc1nc(Cl)sc1C(=O)Nc1cc(F)cc(F)c1 | i | 11.2µM* | i | 2.9%
